Rows were chosen to be rich in hits. Some 18% of all compounds tested hit in one or more screens of this group.
RORgamma inh = ROR gamma (mouse) transcription inhibition; P51450; Drosophila S2 Gal4-RORgamma UAS-luciferase reporter, 20 h; Potency, µM (series often up to 53.6 µM), hits mostly inhibitors; 310,000 tested, 5.4% active; AID 2551; note: nearly all actives have a fitted effect of over 60% in size
Target sequence (P51450 whole entry, looked up, the tested form may be a part): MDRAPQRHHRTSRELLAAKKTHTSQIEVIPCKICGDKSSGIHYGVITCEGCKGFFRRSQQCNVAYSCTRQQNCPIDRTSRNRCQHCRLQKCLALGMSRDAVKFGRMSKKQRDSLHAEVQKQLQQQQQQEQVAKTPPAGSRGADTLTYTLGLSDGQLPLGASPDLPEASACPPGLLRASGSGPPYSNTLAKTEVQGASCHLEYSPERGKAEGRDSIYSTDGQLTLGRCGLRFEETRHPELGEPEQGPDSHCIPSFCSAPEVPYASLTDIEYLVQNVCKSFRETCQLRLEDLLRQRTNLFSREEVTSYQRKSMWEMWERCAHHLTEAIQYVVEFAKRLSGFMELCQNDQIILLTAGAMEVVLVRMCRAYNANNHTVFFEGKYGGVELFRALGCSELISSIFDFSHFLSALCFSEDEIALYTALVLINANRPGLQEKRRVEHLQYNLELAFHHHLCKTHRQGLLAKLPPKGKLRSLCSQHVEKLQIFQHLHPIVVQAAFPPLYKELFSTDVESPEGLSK
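Compounds are pin-transferred onto Drosophila Schneider cells expressing a copper-inducible Gal4–ROR gamma transactivation domain fusion. After 1 hr, copper sulfate is added to 700 uM final; luciferase is read 20 hr later.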
LDHA block = blocks human lactate dehydrogenase A | activity change, % (values are at about 110 or 230 µM) | purified LDHA, NADH/diaphorase-resazurin fluorescence; stronger effect = lower value | P00338 | 480,000 tested, 0.15% active; in the data active = activity change below about -30%; inconclusive = mostly about -25% to -30%
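Resorufin fluorescence (ex540/em590), read at 0 and 20 min after diaphorase/resazurin addition, reports the NADH left after a 5 min room-temperature reaction of 2 nM human LDH5 with 0.06 mM NADH and 0.2 mM pyruvate.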
TDP1 cell CPT = growth inhibition of DT40 Tdp1-/-;hTDP1 cells with camptothecin (screen for TDP1 inhibitors); chicken DT40 Tdp1-/-;hTDP1 cells + 20 nM CPT, ATP luminescence, 48 h; 420,000 tested, 12% active; Potency, µM (highest dose often 46.2 µM), hits mostly inhibitors; note: nearly all actives have a fitted effect of over 55% in size
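Chicken DT40 Tdp1-/- cells stably complemented with human TDP1 were seeded at 400 cells/well in medium containing 20 nM camptothecin, exposed to pin-transferred compounds, and grown at 37 °C for at least 48 hr. Viability was read as ATP luminescence.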
DT40 TDP1 no CPT = qHTS for Inhibitors of human tyrosyl-DNA phosphodiesterase 1 (TDP1): qHTS in cells in absence of CPT | DT40 Tdp1-/- hTDP1 cells, no CPT, ATP luminescence, 48 h | 420,000 tested, 15% active | AID 686978, 2013 | Potency, µM (top dose mostly 46.2 µM), usual class: inhibitors; note: nearly all actives have a fitted effect of over 55% in size
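Readout: luminescence from CellTiter-Glo after 30 min in the dark at RT. Cells: DT40 Tdp1-/- with stable hTDP1, 400/well. Exposure: compounds alone, ≥48 hr, 37 °C.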
IL1B secr inh = inhibitors of inflammasome signaling (IL-1 beta secretion) | 360,000 tested, 4.7% active | activity change, % at 57.5 µM | THP-1 LPS/ATP IL-1B secretion, AlphaLISA, 16 h; stronger effect = lower value | AID 743279; in the data active = activity change below about -50%; inconclusive = mostly about -30% to -49%
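Secreted IL-1B measured by AlphaLISA bead assay after 16 h compound exposure of THP-1 cells; compounds (final up to 57.5 uM) added 1 h before LPS (250 ng/mL) and ATP (1.25 mM) stimulation; lower signal means less secretion.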
VP16 counter = Gal4-VP16 reporter inhibition counter-screen; AID 2546; Drosophila S2 Gal4-VP16 UAS-luciferase, luminescence, 20 h; Potency, µM (titrated, usually from 53.6 µM), most hits filed as inhibitors; 310,000 tested, 3.5% active;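 note: Gal4-VP16 expression switched on by copper sulfate through the metallothionein promoter; nearly all actives have a fitted effect of over 50% in size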
A number is an active result; . = inactive; ? = inconclusive; / = no result given. Unless noted, calls come from the whole dose curve; as a rule, active = well fitted curve in the direction sought with a large enough effect; inconclusive = small, poorly fitted or top-dose-only effect, or another doubt; inactive = no such curve, though single readings can be large; an effect the other way counts as inactive or inconclusive.

SMILES	RORgamma inh	LDHA block	TDP1 cell CPT	DT40 TDP1 no CPT	IL1B secr inh	VP16 counter
Cc1c(Cl)c([N+](=O)[O-])nn1Cc1ccc(C(=O)Nc2ccc(Cl)cn2)o1	?	.	.	?	.	.
O=C(CSc1ccccn1)Nc1ccc(F)c([N+](=O)[O-])c1	.	.	?	?	-76	.
Cc1c(-c2ccccc2)[nH]c2ccc(Cl)cc12	/	.	/	/	/	/
O=C(CSc1nnc(Nc2ccccc2)s1)c1ccc(Br)s1	/	.	/	/	/	/
COc1ccc(Oc2ccc(N/C=C/C(=O)C(C)(C)C)cc2)cc1	.	.	.	.	.	.
CC1=NN(C(=O)CCc2ccccc2)C(O)(c2ccncc2)C1 (stereo unspecified)	1.8µM	.	.	.	.	?
O=C(Nc1ccc([N+](=O)[O-])cc1Cl)c1ccccc1O	/	.	3.16µM	3.16µM	/	/
O=C(CN1CCCN(S(=O)(=O)c2ccc(Br)s2)CC1)Nc1ccc(Cl)cc1	.	.	?	?	-76	?
Cc1ccc(NC(=O)c2ncoc2-c2ccco2)cc1	/	.	/	/	/	/
Cc1ccc(-c2nc(Cn3c(SCc4ccc(F)cc4)nc4cccnc43)c(C)o2)cc1	/	.	0.73µM	0.82µM	/	/
Cc1cc(NC(=O)C(C)OC(=O)c2cc3c(s2)CCCCCC3)no1 (stereo unspecified)	/	.	/	/	/	/
O=C(/C=C/c1ccc(Cl)cc1)c1ccc(N2CCOCC2)cc1	/	.	/	/	/	/
CC(C)(C)[C@@H]1CCC(=O)N(CC[C@H](Sc2ccc(Br)cc2)c2ccccc2)CC1	/	.	18µM	11µM	.	/
Cc1oc(-c2cc(F)ccc2F)nc1CN1CCN(c2ncnc3ccccc23)CC1	?	.	12µM	21µM	.	?
O=C(O)C1CCCN(S(=O)(=O)Cc2ccccc2)C1 (stereo unspecified)	.	.	.	.	.	.
Fc1ccccc1Nc1ncnc2c1nc1n2CCCCC1	/	.	?	?	/	/
C=CCNC(=O)c1ccc([N+](=O)[O-])c(Cl)c1	.	.	.	.	.	.
CC(=O)NCCc1nc2ccccc2n1CCCCOc1ccc(Cl)cc1	/	.	21µM	15µM	/	/
COc1ccc(NC(=O)NCc2cccnc2)c(OC)c1	.	.	.	.	.	.
COc1ccc(-c2cn3cccnc3n2)cc1NC(=O)Nc1cc(C)ccc1C	/	.	?	?	/	/
O=C(CSc1ccc([N+](=O)[O-])cc1)Nc1cccc(S(=O)(=O)Nc2ccccc2F)c1	.	.	9.2µM	?	.	.
COc1ccc(NC(=O)CN(C)C(=O)c2ccccc2Sc2ncnc3sc(C)c(C)c23)cc1	/	.	?	23µM	.	/
Cc1ccc(-c2c[n+](CC(=O)Nc3ccccc3C)c3n2CCC3)cc1	.	.	?	?	-53	.
CC(C)(CNC(=O)c1nn(Cc2ccccc2)c(=O)c2ccccc12)N1CCOCC1	/	.	/	/	/	/
Cc1nc2cc(NC(C)C(=O)Nc3ccc(Cl)cc3)ccc2o1 (stereo unspecified)	/	.	/	/	/	/
SMILES	RORgamma inh	LDHA block	TDP1 cell CPT	DT40 TDP1 no CPT	IL1B secr inh	VP16 counter
CSc1nc2sc3c(c2c(=S)[nH]1)CC(C)(C)OC3	3.16µM	.	.	.	.	11.2µM
Cc1[nH]c2ccccc2c1C(=O)CN1CCC(C)CC1	.	.	.	.	.	.
OC(c1ccccc1)(c1nc(-c2ccc(F)c(Cl)c2)cs1)C(F)(F)F (stereo unspecified)	/	.	?	16µM	.	/
CCc1cccc(CC)c1NC(=O)COC(=O)c1cc(=O)c2ccccc2o1	/	.	/	/	/	/
CCCc1c(C(=O)N/N=C(\C)c2cccnc2)nnn1-c1nonc1N	/	.	.	.	.	/
CCOC(=O)c1cnc2ccc(OC)cc2c1Nc1ccccc1OC	/	.	/	/	/	/
COC(=O)c1ccccc1NS(=O)(=O)c1ccc(NC(C)=O)cc1	.	.	.	.	-84.3	.
Cc1cc(Cl)cc(Cl)c1OCC(=O)NCc1ccco1	?	.	?	18µM	?	?
Cc1nc(C)c(-c2ccc(SCC(=O)Nc3ccc(Br)cc3)nn2)s1	/	.	21µM	?	/	/
COc1ccccc1NS(=O)(=O)c1cc(NC(=O)c2cccs2)ccc1N1CCOCC1	.	.	7.31µM	2.59µM	.	.
CC(C)CC(NC(N)=O)C(=O)NCCc1ccc(C(F)(F)F)cc1 (stereo unspecified)	/	.	/	/	/	/
NC(=O)C1CCN(c2nc(-c3ccc(-c4ccccc4)cc3)cs2)CC1	/	.	/	/	/	/
COC(=O)[C@]1(Cc2ccccc2)N[C@H](CN(C)C(=O)COc2ccccc2)[C@@H]2C(=O)N(Cc3ccccc3)C(=O)[C@@H]21	/	.	21µM	?	.	/
COC(=O)C1=C(C)N(c2ccccc2)C(=S)NC1c1cccs1 (stereo unspecified)	/	.	/	/	/	/
COc1ccc(NC(=O)C(C)Sc2ncnc3c2sc2nc4c(cc23)COC(C)(C)C4)cc1 (stereo unspecified)	/	.	/	/	/	/
Cc1nn(-c2ccc(N3CCCCC3)nn2)c(C)c1CCC(=O)NCc1ccc(OC(C)C)cc1	/	.	16µM	16µM	/	/
C#CC1(O)CC(C)N(C)CC1C (stereo unspecified)	/	.	/	/	/	/
C=CCn1c(SCC(=O)Nc2ccccc2)nc2c1c(=O)[nH]c(=O)n2C	/	.	/	/	/	/
CCn1c(CN2CCCCC2)nc2cc(NC(=O)COc3cc(C)ccc3C(C)C)ccc21	/	.	18µM	?	/	/
CCN(CC(=O)NCc1ccc(Cl)cc1)C(=O)c1ccc(C#N)cc1	.	.	21µM	?	.	.
Cc1cc2nc(SCC(=O)Nc3cc(Cl)ccc3C)[nH]c(=O)c2[nH]1	/	.	/	/	/	/
O=C1CCCC2=C1C(c1ccc(OC(F)F)cc1)C=C1c3cc4c(cc3CCN12)OCCCO4 (stereo unspecified)	/	.	/	/	/	/
CCCCCCCCC(=O)NNC(=O)c1c(O)c2ccccc2n(CCC)c1=O	.	.	23.1µM	?	.	.
COc1ccc(C2Nc3ccccc3C(=O)N2c2ccc(F)cc2)cc1COc1ccc(NC(C)=O)cc1 (stereo unspecified)	/	.	?	25µM	/	/
O=C(CCNS(=O)(=O)c1ccc(OC(F)(F)F)cc1)NCCc1c[nH]c2ccccc12	/	.	14.6µM	23.1µM	.	/
